Screens: PubChem BioAssay, National Center for Advancing Translational Sciences (NCATS)
The full list was thinned out, with hits kept by preference.
Pf Dd2 inh = blocks in vitro growth of P. falciparum Dd2; P. falciparum Dd2 growth, SYBR Green, 72 h; 4.3% of 120,000 active; Potency, µM (top dose mostly 28.9 µM), for inactives: at the top dose activity, negative = inhibition, usual class: inhibitors; AID 1347417; active = well fitted inhibition curve with a large enough effect;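 note: plate controls were DMSO vehicle for no effect and reference drug for full effect; nearly all actives have a fitted effect of over 65% in size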
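Infected erythrocytes (Dd2, 0.3% parasitemia, 2.5% hematocrit final) are added to compound in RPMI-1640/Albumax II medium, grown 72 h at 37C in low oxygen, then lysed with saponin/Triton-X containing SYBR Green and read by fluorescence.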
An asterisk follows results filed as active; [ ] = remark or other dose. Potency is the fitted concentration of half-maximal effect.

Results for O=C(Nc1cccc(F)c1)[C@@H]1C[C@@H](c2ccc(F)cc2)N([S+](=O)([O-])c2cccnc2)C1 ?
Pf Dd2 inh: inactive

How did O=C1COCCN1c1cc(-c2ccccc2Oc2ccccc2)cn2cncc12 do in these assays?
Pf Dd2 inh: inactive

What do the screens show for `COc1ccc(S(=O)(=O)c2cn(Cc3ccccc3)c3cc(N4CCCC4)c(F)cc3c2=O)cc1`?
Pf Dd2 inh: 13µM*

Results for COc1ccc(C(=O)Nc2ccnn2C2CCN(C(=O)CN)CC2)cc1 ?
Pf Dd2 inh: 11%

How did Cc1noc(C)c1CC(=O)N[C@@H]1CN(S(C)(=O)=O)C[C@H]1CN(C)C do in these assays?
Pf Dd2 inh: 44%

What do the screens show for `CCn1c2ccccc2c2cc(C(=O)N3CCCCCCNC(=O)CC3)ccc21`?
Pf Dd2 inh: -18%

Results for CCCn1c2ccccc2c2cnn(CC(=O)NC(C)CC)c(=O)c21 (centres undefined) ?
Pf Dd2 inh: 5%

What do the screens show for `COC(=O)c1cc2n(n1)CCN(C(=O)CCc1cccc(OC)c1)C2`?
Pf Dd2 inh: -14%

What do the screens show for `COC(=O)[C@@H]1Cc2c([nH]c3ccccc23)[C@H]2C[C@@H](NCCCn3ccnc3)C[C@@H](c3ccc(Cl)c(F)c3)N21`?
Pf Dd2 inh: 3.2µM*

What do the screens show for `COc1ccc(CC(=O)Nc2ccc([C@@H](O)[C@H]3COCC(=O)N3Cc3ccccc3OC)cc2)cc1`?
Pf Dd2 inh: -2%

Results for CC(=O)Nc1ccc(CN2CCC3(CC2)C(=O)Nc2ccccc23)cc1 ?
Pf Dd2 inh: -14%

How did CN1Cc2cccn2CC1CNC(=O)Cc1ccccc1 (centres undefined) do in these assays?
Pf Dd2 inh: -19%

What do the screens show for `O=C(CC1CCCCC1)N1CC(c2nnc(-c3ccncc3)o2)C2(CCOCC2)C1` (centres undefined)?
Pf Dd2 inh: 0%

What do the screens show for `COCc1nnc2n1CCC(NC(=O)CCn1cccn1)CC2` (centres undefined)?
Pf Dd2 inh: 14%

What do the screens show for `CCC(=O)N1CC(=O)N(CC)C2(CCOCC2)C1`?
Pf Dd2 inh: 11%

What do the screens show for `CCn1ccc2cc(S(=O)(=O)N3CCC(C(=O)NCCc4ccc(SC)cc4)CC3)ccc21`?
Pf Dd2 inh: 8.9µM*

What do the screens show for `O=C1NC2(CCN(C(=O)c3ccc(C(F)(F)F)cc3)C2)Oc2ccccc21` (centres undefined)?
Pf Dd2 inh: inactive

What do the screens show for `CCS(=O)(=O)N(C1CC1)C1CCOC2(CCN(C(=O)c3cccc(C)c3)CC2)C1` (centres undefined)?
Pf Dd2 inh: -9%

Results for CC(=O)N1CCC(C2CCN(Cc3ccc(C)cn3)C2)CC1 (centres undefined) ?
Pf Dd2 inh: -7%

Results for CN(CCc1ccccn1)C(=O)CCC[C@H]1NC[C@@H]2CC1CN(Cc1ccccc1)C2 ?
Pf Dd2 inh: -9%

What do the screens show for `O=C(c1ccccc1F)N1CCC2(C1)C(=NC1CCCCC1)NC(=O)N2c1cc(F)cc(F)c1` (centres undefined)?
Pf Dd2 inh: -4%

What do the screens show for `COc1ccc(N2CCN(c3ncncc3-c3nc(-c4ccccc4)no3)CC2)cc1`?
Pf Dd2 inh: -20%

Results for CCNC(=O)CC1=CSC2=NC(C)=C(C(=O)Nc3ccccc3)C(c3ccc(F)cc3)N12 (centres undefined) ?
Pf Dd2 inh: inactive

Results for COc1ccccc1CNC(=O)Cc1csc2nc(-c3ccccc3)cn12 ?
Pf Dd2 inh: -20%

What do the screens show for `Cn1ccnc1-c1ccc(N2CC[C@](C)(O)[C@@H](O)C2)nn1`?
Pf Dd2 inh: 0%

How did CN(Cc1cccnc1)C(=O)c1c(OCC2CC2)cc(=O)n2c1CCCCC2 do in these assays?
Pf Dd2 inh: 28%

How did N#Cc1nc(-c2ccc(COc3ccccc3)o2)oc1N1CCCCC1 do in these assays?
Pf Dd2 inh: 59%[0.594 µM]

How did C=CCNC(=O)N[C@H]1[C@H](O)[C@@H](N2CCN(C(C)=O)CC2)[C@@H]2OC[C@H]1O2 do in these assays?
Pf Dd2 inh: 11%[44.1 µM]

Results for O=C(NCCc1cccs1)c1cc2n(n1)CC(c1ccc3c(c1)OCO3)OC2 (centres undefined) ?
Pf Dd2 inh: inactive

What do the screens show for `CC(=O)N1CCC(C(=O)N2CCC(N3CC(OCC4CC4)C34CCOCC4)CC2)CC1` (centres undefined)?
Pf Dd2 inh: 9%

How did COc1ccc(-c2cc(C[C@H]3CNCC[C@H]3CC(=O)N3CCC(Cc4ccccc4)CC3)no2)cc1 do in these assays?
Pf Dd2 inh: 7.9µM*

What do the screens show for `CC(C)C[C@@H](NC(=O)C1=C[C@@H](NC(=O)Nc2ccc(F)cc2F)[C@@H](O)[C@H](O)C1)C(N)=O`?
Pf Dd2 inh: 5%

What do the screens show for `CN(Cc1ccccn1)C(C(=O)O)c1cnn(Cc2ccccc2)c1` (centres undefined)?
Pf Dd2 inh: 9%

Results for COCCNC(=O)c1coc(COc2ccc3c(c2)C(c2ccc(C)cc2)N(C(=O)C2CC2)CC3)n1 (centres undefined) ?
Pf Dd2 inh: inactive

How did C[S+](=O)([O-])N1CC2(Cc3ccccc31)CN(C(=O)C1CCCC1)C2 do in these assays?
Pf Dd2 inh: -6%[44.1 µM]

How did CCCCCC(=O)Nc1nc2c(s1)C[C@@H]1[C@](C)(CO)[C@H](O)CC[C@@]1(C)[C@@H]2CC(=O)Nc1cccc(O)c1 do in these assays?
Pf Dd2 inh: 13µM*

Results for O=C(NCc1ccc(F)cc1)N1CCC(c2noc(-c3ccncc3)n2)C1 (centres undefined) ?
Pf Dd2 inh: 0%[5.79 µM]

How did COCC(=O)N1CCC(Oc2ccccc2C(=O)N2C[C@H]3CC[C@H]2C3)CC1 do in these assays?
Pf Dd2 inh: -11%

How did COc1ccc(CNc2ncnc3c2CN(c2ccc(OC)cc2)C(=O)CN3C)cc1 do in these assays?
Pf Dd2 inh: -2%

Results for CCOC(=O)c1c(C)oc2nc(C)nc(NCCc3ccc(OCC)cc3)c12 ?
Pf Dd2 inh: inactive[5.79 µM]

How did Cc1cc(C)n(Cc2ccc(C(=O)NCC3Cn4cccc4CN3Cc3ccccc3)o2)n1 (centres undefined) do in these assays?
Pf Dd2 inh: 5µM*

How did COc1ccc(Br)cc1[C@@H]1Nc2ccc(C(=O)O)cc2[C@@H]2C=CC[C@@H]21 do in these assays?
Pf Dd2 inh: 8%

What do the screens show for `CNC(=O)c1cc(-c2cnn(C)c2)cc2c1OCCN2Cc1cccnc1`?
Pf Dd2 inh: -11%[44.1 µM]

How did CNC(=O)[C@H]1C[C@H](Oc2ccccc2)CN1C(=O)Nc1ccc2c(c1)OCCO2 do in these assays?
Pf Dd2 inh: 1%

What do the screens show for `O=C(c1ccccc1)N1Cc2[nH]cnc2C[C@H]1c1nc(-c2ccncc2)no1`?
Pf Dd2 inh: 11µM*

How did Cc1cccc(C)c1NC(=O)Nc1csc2c1CCCC2 do in these assays?
Pf Dd2 inh: -16%

Results for CCC(C(=O)NC1CCCCC1)n1c(SCc2cccc(C)c2)nc2ccncc21 (centres undefined) ?
Pf Dd2 inh: -30%

What do the screens show for `O=C(N1CCCC1)N1CCn2c(nnc2-c2cncc(Br)c2)C1`?
Pf Dd2 inh: -21%

Results for Cc1nc2ccccc2n1CCc1nc2c3ccccc3nc(SCC(=O)Nc3ccc(C(C)C)cc3)n2n1 ?
Pf Dd2 inh: 8.9µM*

How did COc1ccccc1CCN1CCCC(CN(C)C(=O)C(=O)c2cccn2C)C1 (centres undefined) do in these assays?
Pf Dd2 inh: 14µM*

How did COc1ccccc1OC1(C(=O)O)CCN(Cc2cnn(C(C)C)c2)CC1 do in these assays?
Pf Dd2 inh: -3%

Results for Cc1nn2c(c1-c1ccccc1C(C)C)N(Cc1ccc3c(c1)CCO3)CCC2 ?
Pf Dd2 inh: 7.1µM*

How did Cc1cccc(C(C(=O)N2CCN(CC(=O)NC(C)C)CC2)N(C)C)c1 (centres undefined) do in these assays?
Pf Dd2 inh: -23%

Results for Cc1cc(S(=O)(=O)N2CCC(CC(=O)NCc3ccccc3)C2)ccc1F (centres undefined) ?
Pf Dd2 inh: -10%

Results for COc1cccc(C(=O)N2CCC(N3C[C@H](O)C[C@H]3C(=O)N3CC=C(c4ccccc4)CC3)CC2)c1 ?
Pf Dd2 inh: 0.89µM*

Results for Cc1nc(-c2c3n(c(=O)n(CCOc4ccccc4)c2=O)CCCCC3)no1 ?
Pf Dd2 inh: 11%
